Consider 54 molecules from ChEMBL document CHEMBL4513216, “Probing the Open Global Health Chemical Diversity Library for Multistage-Active Starting Points for Next-Generation Antimalarials” (ACS Infect Dis, 2020).

Out of some 65,000 compounds screened, about 2,100 (3.2%) showed an effect of 50% or more. The median lay at about -52%. The sample as a whole holds a higher share of strong results than the screen did.

This assay has as its system Plasmodium falciparum. The assay can be described thus: Screen against P. falciparum Asexual Blood Stage (ABS), at 5uM. The format is functional, Dd2. Particulars: tested at 5 uM.
Consider `CN1CC[C@]2(CN(CC3CCOC3)C[C@H]2c2ccccc2)C1=O` (some centres undefined), for which the INHIBITION is on record as -65.9%.

`O=C(NC1CC(F)(F)C1)[C@]12COC[C@H]1CN(Cc1ccccc1)C2`: the INHIBITION was -96%.

Regarding `Cn1ccnc1CN1CCC2(CC1)CC(Oc1cccnc1)C2`, the INHIBITION is recorded as -85.4%.

For the molecule `CCc1nnc2n1CC(CNCC1CCCC1)CC2` (centres undefined), the INHIBITION is -108%.

As to `COCCN1C[C@@H]2CN(S(=O)(=O)c3cccs3)C[C@@H]2C1=O`, the INHIBITION is listed as -43.2%.

Turning to `Cc1nc(N2CCC(C)CC2)ncc1-c1cc(O)nc(N2CCCC2)n1`, the INHIBITION is reported as -113%.

As for `Fc1cccc(-c2nccnc2C2CCCNC2)c1` (centres undefined), the INHIBITION was 14.9%.

For the molecule `COCc1ccccc1NCc1csc(NC(C)=O)n1`, the INHIBITION is -51.9%.

For the molecule `O=C(NCCN1CCOCC1)c1ccnn1-c1ccc2ccccn12`, the INHIBITION is -33.3%.

For the molecule `COc1ccc(C(=O)NCC2CCCN(C3CCOCC3)C2)c(O)c1` (centres undefined), the INHIBITION was -31.9%.

As for `CC(C)(C)c1cc(CN2C[C@H]3CC[C@@H](C2)N(Cc2ccccn2)C3)n[nH]1`, the INHIBITION is reported as 47.7%.

For the molecule `O=C(NCc1cncc2c1CCN(C1CCOCC1)C2)c1ccco1`, the INHIBITION is -81.7%.

Take `CCN(C)C1COC2(CCN(C(=O)c3ccc(Cl)cc3)CC2)C1` (centres undefined): the INHIBITION is on record as 2.64%.

For the molecule `Cc1ccc(-n2ncc(C(=O)NC3CCCCC3)c2N)cc1`, the INHIBITION is listed as -125%.

Turning to `CN(C)CCNC(=O)c1sccc1N(C)S(=O)(=O)c1ccc(Cl)cc1`, the INHIBITION came out at 64.2%.

On to `CC1CN(Cc2ccccc2)CCCN1CCCS(C)(=O)=O` (centres undefined), for which the INHIBITION is on record as 53.2%.

Turning to `CCC(=O)c1ccc(Br)cc1NN1c2cc(Br)ccc2C(=O)C1(C)OC` (centres undefined), the INHIBITION is on record as 43.1%.

Turning to `Cc1c[nH]c(C2CCCN(C(=O)CCc3c(C)n[nH]c3C)C2)n1` (centres undefined), the INHIBITION came out at -98.1%.

In the case of `CCCc1cncnc1N1CCC(NCc2ccc(O)cc2)CC1`, the INHIBITION amounted to 50.2%.

As for `Cc1ccc(NC2CCN(C(=O)c3c(C)nn(C)c3Cl)CC2)nn1`, the INHIBITION came out at 62.2%.

Regarding `CCS(=O)(=O)N1C[C@H](c2nc(C)no2)C[C@H]2OCC[C@H]21`, the INHIBITION is given as -101%.

For the molecule `O=C(Nc1cccnc1-n1cccn1)N1CCCC(N2CCCC2)C1` (centres undefined), the INHIBITION is listed as 26.8%.

As to `COc1ccc(Oc2cncc(C3CCCN3C(C)=O)n2)cc1` (centres undefined), the INHIBITION is on record as -40.9%.

In the case of `Cc1cc(C(=O)N2CCc3ncc(CN4CCCC4)n3CC2)no1`, the INHIBITION is -1.1%.

Take `Cc1cccc(CNc2cc(C3CCCNC3)ccn2)n1` (centres undefined): the INHIBITION was determined as -46.7%.

Take `CCC(NC(=O)c1ccco1)c1ccccc1OCC(=O)N1CCCC1` (centres undefined): the INHIBITION is given as -51.4%.

Regarding `O=c1[nH]c(N2CC(O)C2)nc2c1cnn2-c1ccccc1`, the INHIBITION is recorded as -202%.

`Cn1cc(C(=O)N2CCCC(c3cnccn3)C2)cn1` (centres undefined): the INHIBITION is -55.6%.

Regarding `Cc1cnc(CN2CCN(c3nc(C)cs3)C(C)C2)cn1` (centres undefined), the INHIBITION is on record as -48.9%.

Consider `O=C1CN(c2ccc(CNc3cncc(-n4cccn4)n3)cc2)CCN1`, for which the INHIBITION was 52%.

Take `Cc1ccc(-c2nc(CSCCC(=O)NC(N)=O)co2)cc1`: the INHIBITION is listed as -132%.

For `NCCCNS(=O)(=O)Cc1ccc(Br)cc1`, the INHIBITION was determined as -29.3%.

For the molecule `Fc1cccc(OC2CCN(Cc3ncc[nH]3)CC2)c1`, the INHIBITION was 36.9%.

For `Cn1cc(CNCCNc2ncc(Cl)cc2Cl)cn1`, the INHIBITION is given as 54%.

As to `CCc1cnc(NC(=O)NC2CCN(C)CC2)s1`, the INHIBITION is -80.8%.

For the molecule `O=C(c1cc(-c2ccn(CC3CC3)n2)n2ccccc12)N1CCCO1`, the INHIBITION was -84.4%.

On to `COc1ccc(S(=O)(=O)N2C[C@H](OC)[C@]3(CCCO3)C2)cc1`, for which the INHIBITION is listed as -98.4%.

As to `CN(C)c1ncc(I)c(C2CCCN2C)n1` (centres undefined), the INHIBITION is 20.7%.

In the case of `CCOC[C@]12COC[C@H]1CN(Cc1cccc(OC)c1)C2`, the INHIBITION was 3.19%.

As for `Cc1nc(C)n(CC2CCCN2Cc2nc(C)c3ccccc3n2)n1` (centres undefined), the INHIBITION is recorded as 55%.

`Cc1cc(C2CCCN2CCC(=O)N2CCc3sccc3C2)no1` (centres undefined): the INHIBITION was -1.53%.

As to `O=C1C(NCc2nnc3n2CCCC3)CCN1c1ccccc1Cl` (centres undefined), the INHIBITION came to -35.2%.

`O=C(CC1CC1)N1CCC2(CCCN(CCOc3ccccc3)C2)C1` (centres undefined): the INHIBITION came to 57.8%.

With `O=C(c1cc(Cl)ccc1F)N1CCCC1Cn1cccn1` (centres undefined), the INHIBITION was -101%.

For the molecule `Cc1c(C)n(Cc2ccccn2)c2nc3c(c(N)c12)CCCC3`, the INHIBITION is recorded as 46.7%.

Regarding `Cc1cc(-n2cccn2)ccc1CN1CCC(O)(CN2CCCCC2)C1` (centres undefined), the INHIBITION amounted to 62.1%.

As to `CCN1CCCC(CN(C)c2nccc(-c3ccc(C)nc3C)n2)C1` (centres undefined), the INHIBITION worked out at 26.3%.

Regarding `O=C(c1ccsc1)N1C[C@@H]2OCCN(CCN3CCCC3)[C@@H]2C1`, the INHIBITION is -116%.

Regarding `O=C1COC2(CCN(Cc3ccoc3)CC2)CN1c1ccsc1`, the INHIBITION is on record as -66%.

For the molecule `CN1CCCC1CNC(=O)CCCOc1cccc(F)c1` (centres undefined), the INHIBITION was 35.7%.

For `Cc1cc(CN2CCCCC2Cn2cncn2)no1` (centres undefined), the INHIBITION amounted to 57.3%.

Consider `CCc1nc(C)c(C(=O)NCCNC(=O)c2cccs2)s1`, for which the INHIBITION worked out at -96.9%.

On to `OC1(CN2CCCCC2)CCN(c2ccc(C(F)(F)F)cn2)C1` (centres undefined), for which the INHIBITION turned out to be 53.5%.

With `CC(C)c1cc(NC(=O)CNC2CCc3ncnn3C2)on1` (centres undefined), the INHIBITION was -54%.
